Compounds with a hit are over-represented: about 3.2% of the library has one in this group of screens.
AmpC inh no detg – blocks E. coli AmpC beta-lactamase in detergent-free assay | AmpC nitrocefin hydrolysis, absorbance 480 nm, 0.0001% Triton | Potency, µM (top dose mostly 57.1 µM), for the others: at the highest dose activity change, negative = inhibition, actives largely listed as inhibitors | 330,000 compounds, 0.52% hits | AID 485341;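 note: plate controls were no compound for no effect and no enzyme for full effect; nearly all actives have a fitted effect of over 20% in size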
Target sequence (P00811 whole entry, looked up): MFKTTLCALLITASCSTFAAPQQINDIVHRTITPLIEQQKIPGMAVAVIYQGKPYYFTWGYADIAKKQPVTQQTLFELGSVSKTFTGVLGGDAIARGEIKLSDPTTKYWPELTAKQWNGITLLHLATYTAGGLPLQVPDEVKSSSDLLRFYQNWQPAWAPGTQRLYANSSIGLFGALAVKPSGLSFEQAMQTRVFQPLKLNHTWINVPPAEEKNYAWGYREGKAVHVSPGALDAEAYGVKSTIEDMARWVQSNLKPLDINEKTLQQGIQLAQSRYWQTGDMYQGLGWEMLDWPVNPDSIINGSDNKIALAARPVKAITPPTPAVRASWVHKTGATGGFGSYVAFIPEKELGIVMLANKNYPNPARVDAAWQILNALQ
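20 mM phosphate pH 7.0 + 0.01% (detergent screen) or 0.0001% Triton X-100; 5.3 nM AmpC reagent; cpd preinc 15 min RT; nitrocefin (800 uM stock) to start; A480 q20 s × 4 min; Activity was normalised to no-enzyme and no-compound control wells.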
AMA1-RON2 inh – disrupts binding of P. falciparum AMA1 to RON2; Potency, µM (top dose mostly 58.2 µM), for the others: at the top dose activity change, negative = inhibition, actives largely listed as inhibitors; AID 720542; AlphaScreen AMA1-biotinylated RON2 peptide binding; 360,000 compounds, 0.2% hits;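 note: 0% = vehicle wells and -100% = peptide control; nearly all actives have a fitted effect of over 45% in size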
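AMA1 (3D7) with his tag at 25 nM final met compounds first, then biotinylated RON2 peptide at 25 nM; detection used donor plus acceptor beads, 10 µg/mL apiece, read by AlphaScreen after 30 min at room temperature.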
RE007 growth inh – less growth of the S. pombe RE007 Vpr strain. Potency, µM (doses to about 92.2 µM), without a hit: at the highest dose activity change, negative = less growth, hits mostly inhibitors. 360,000 compounds, 0.21% hits. S. pombe RE007 Vpr strain, BacTiter-Glo ATP luminescence, 24 h; active = well fitted falling curve with a large enough effect; inconclusive = small, poorly fitted or top-dose-only effect; inactive = no such curve, though single readings can be large or run the other way; note: nearly all actives have a fitted effect of over 50% in size
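Fission yeast RE007 carrying one integrated HIV-1 vpr copy, seeded at OD 0.01 in PMG+AL medium with 23 nL pinned compound. Grown 24 h at 30 degrees; viability read by BacTiter-Glo luminescence after 5 min.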
Sm TGR inh – inhibitors of Schistosoma mansoni thioredoxin glutathione reductase. Q962Y6. AID 485364. Potency, µM (series often up to 114 µM), for the others: at the highest dose activity change, negative = inhibition, most hits filed as inhibitors. 360,000 compounds, 3% hits. purified TGR, DTNB reduction, TNB absorbance 405 nm; note: nearly all actives have a fitted effect of over 60% in size
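First, TGR (20 nM dispensed) and NADPH were mixed with compound. Second, a 15 min room-temperature incubation followed. Third, further NADPH and then DTNB were added to start the reaction. Finally, TNB absorbance was monitored kinetically.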
AmpC inh detg – inhibitors of E. coli AmpC beta-lactamase with detergent; AmpC hydrolysis of nitrocefin, absorbance 480 nm, 0.01% Triton; Potency, µM (highest dose often 114 µM), inactives show at the highest dose activity change, negative = inhibition, most hits filed as inhibitors; 370,000 compounds, 0.041% hits;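 note: 0% = no-compound wells and -100% = no-enzyme wells; nearly all actives have a fitted effect of over 25% in size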
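20 mM phosphate pH 7.0 + 0.01% (detergent screen) or 0.0001% Triton X-100; 5.3 nM AmpC reagent; cpd preinc 15 min RT; nitrocefin (800 uM stock) to start; A480 q20 s × 4 min; Activity was normalised to no-enzyme and no-compound control wells.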
An asterisk follows results filed as active; ? = inconclusive; . = no result given; [ ] = dose if it differs, or a comment. Unless noted, calls come from the whole dose curve; as a rule, active = well fitted curve in the direction sought with a large enough effect; inconclusive = small, poorly fitted or top-dose-only effect, or another doubt; inactive = no such curve, though single readings can be large; an effect the other way counts as inactive or inconclusive. Unless noted, % is set by controls: 0 for no effect and ±100 for the full control effect; potency is the fitted concentration of half-maximal effect.

SMILES	AmpC inh no detg	AMA1-RON2 inh	RE007 growth inh	Sm TGR inh	AmpC inh detg
CN(C)C(C(=O)NC1CCCCC1)c1ccc(Cl)cc1 (centres undefined)	-12%	-16%	3%	2%	-2%
COc1cc(OC)c2c(-c3ccccc3)cc(=O)oc2c1C(CCN1CCN(c2ccccc2)CC1)c1ccc(N(C)C)cc1 (centres undefined)	69%	7.9µM*	-16%	-21%	3%
CCn1c(=O)c2sccc2n2c(CCCC(=O)N3CCN(c4cc(C)ccc4C)CC3)nnc12	.	.	.	3%	12%
O=C(CSCc1ccco1)Nc1cc(C(F)(F)F)ccc1N1CCOCC1	5%	-7%	8%	22µM*	?
COc1ccc(C2c3c(oc4ccccc4c3=O)C(=O)N2CCCN2CCOCC2)cc1 (centres undefined)	.	-8%	13%[3.69 µM]	.	.
Cc1ccc(S(=O)(=O)/N=C2/C=C(Sc3ncn[nH]3)C(=O)c3ccccc32)cc1	-35%	-2%	?	0.32µM*	-18%
CCOc1ccc(CC(=O)Nc2c(C(=O)c3ccc(Cl)cc3)oc3ccccc23)cc1OCC	.	.	.	8%	-1%
CCOCCc1nn2c(=O)cc(COC(=O)C3CCCCC3)nc2s1	.	.	.	-7%	-4%
C/C(=N\Nc1ccc(S(N)(=O)=O)cc1[N+](=O)[O-])c1ccccc1O	-28%	-6%	1%	-1%	5%
Cc1ccc(O)c(CNc2cnc3ccccc3c2)c1	-47%	-5%	-21%	?	-7%
COc1cc(OC)c2c(-c3ccccc3)cc(=O)oc2c1C(CCN1CCCC(C)C1)c1ccc(N(C)C)cc1 (centres undefined)	214%	16µM*	-4%	-12%	0%
COc1ccc(-n2nc3c(c2NC(=O)c2cc4ccccc4o2)CS(=O)(=O)C3)cc1	-15%	8%	10%	50µM*	-3%
O=C(N/N=C/c1ccco1)c1cc(-c2ccccc2)nc2ccccc12	?	25%	2%	-20%	-6%
Cc1ccc(/C=C/C(=O)OCC(=O)Nc2cccnc2Cl)o1	-11%	1%	-19%	.	.
COc1cccc(CN2CCCN(CC(=O)Nc3ccc4c(c3)OCCO4)S2(=O)=O)c1	.	.	.	5%	4%
Cc1ccc(-c2noc(-c3ccccc3NC(=O)C3CC(=O)N(c4ccccc4C)C3)n2)cc1 (centres undefined)	.	.	.	7%	18%
COc1ccc2oc(C(=O)N3CCN(C(=O)c4ccco4)CC3)c(C)c2c1	3%	10%	-8%	50µM*	-9%
Cc1ccccc1N=Nc1c(O)n(C)c2ccccc12	-11%	4%	-7%	35µM*	4%
COc1cc(O)c(C(CCN2CCN(c3ccccc3)CC2)c2ccc3c(c2)OCO3)c(OC)c1 (centres undefined)	-7%	16µM*	-11%	-7%	2%
COc1ccccc1C(=O)Nc1ccc2c(c1)CC1(C(=O)N(C)C(=O)N(C)C1=O)C1CCCN21 (centres undefined)	140%	5%	-4%	35µM*	-2%
COc1cc2cc(CN(Cc3nnnn3Cc3ccco3)C3CCCCC3)c(=O)[nH]c2cc1OC	115%	-3%	20%	13µM*	?
C[C@H](NC(=O)[C@@H]1CCC(=O)N1Cc1ccco1)c1ccccc1	-2%	0%	21%	50µM*	-2%
O=C(N/N=C\C=C\c1ccco1)c1cncc(Br)c1	-60%	89%	3%	18µM*	-2%
CCCc1cc(Nc2c(C)n(C)n(-c3ccccc3)c2=O)n2c(nc3ccccc32)c1C#N	42%	4%	-3%	14µM*	-14%
COc1ccccc1NS(=O)(=O)c1cc2c(cc1Cl)NC(=O)CO2	.	.	.	2%	18%
SMILES	AmpC inh no detg	AMA1-RON2 inh	RE007 growth inh	Sm TGR inh	AmpC inh detg
O=C(CSc1nnc(-c2ccccc2)n1Cc1ccco1)Nc1ccc2c(c1)OCCO2	-40%	-6%	15%	35µM*	-3%
Cc1cc(C)n2nc3nc(N4CCCCC4)nc(-c4ccco4)c3c2n1	25%	?	9%	1.4µM*	6%
O=C(COC(=O)c1cc2ccccc2cc1O)NC(=O)NCc1ccco1	-31%	3%	6%	45µM*	1%
CCCCNC(=O)c1[nH]c2ccccc2c1Sc1ccc(C)cc1	.	.	.	2%	-11%
Cc1cc(-c2cc(-c3ccc(Cl)cc3)nc(N)c2C#N)co1	-37%	6%	45µM*	3.2µM*	1%
Oc1cc2c(cc1O)C1c3ccc(O)c(O)c3OCC1(O)C2 (centres undefined)	-10%	2µM*	-23%	0.71µM*	5%
COc1ccc(OC)c(CNc2ncnc3c2nc2n3CCCC2)c1	.	.	.	3%	17%
O=C1C(NS(=O)(=O)c2cccs2)=C(N2CCN(Cc3ccccc3)CC2)C(=O)c2ccccc21	-25%	28µM*	-13%	-30%	-4%
COc1cccc(C2c3c(oc4ccccc4c3=O)C(=O)N2CCCN2CCOCC2)c1OC (centres undefined)	.	-6%	-9%	.	.
COC(=O)c1cccc(-n2c(C)cc(C=O)c2C)c1C	-4%	-3%	20%	-2%	-5%
COc1ccc(NC2CC(=O)N(c3cccc(C)c3)C2=O)cc1 (centres undefined)	-30%	6%	-19%	35µM*	-8%
COc1cccc(CC2(CO)CCCN(Cc3ccc(CO)o3)C2)c1 (centres undefined)	-11%	-2%	3%	-26%	4%
Cc1cccc(NC(=O)c2cnc3sccn3c2=O)c1C	2.8µM*	.	.	-1%	?
Cn1c(SCC(=O)NCc2ccco2)nnc1C1CCCC1	-9%	0%	-10%	-19%	-3%
COc1ccc(/C=C/c2nc(S(=O)(=O)c3ccccc3)c(NCCCN(C)C)o2)cc1OC	55%	13%	7%	?	3%
CCOC(=O)c1ccc(NC(=O)Cc2coc3cc(C)cc(C)c23)cc1	.	.	.	-2%	0%
O=c1[nH]nc(CNc2ccc(O)cc2)c2ccccc12	-35%	-24%	-16%	35µM*	0%

Screening results as filed in PubChem.
